From PubChem BioAssay come the findings set out here.

Test [1] has as its target Nuclear receptor coactivator 3 (Homo sapiens) (UniProt Q9Y6Q9). The test can be described thus: NCOA3 GAL4-fusion reporter inhibition – cell-based, luminescence, quadruplicate, confirmation (AID 588792;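 active = mean inhibition over 43.08%, the solvent-only control mean plus 3 SD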;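 also: 0% = DMSO treated cells and 100% = gossypol at 36 µM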). The settings on record: HEK293 GAL4-SRC3 luciferase reporter, at 3.6 µM, hits give high values. In general terms: Reporter assays use an easily measured gene product as a stand-in for the process of interest.

In test [2] the test system is transactivating tegument protein VP16 (Human herpesvirus 1), Gal4-VP16 luciferase reporter. Nature of the test: repression of VP16-driven luciferase reporter – cell-based, luminescence, high throughput, counter-screen for SRC3 inhibitor project (AID 588794). The settings on record: mammalian cells, at 3.6 µM, hits give high values.
The target in test [3] is Nuclear receptor coactivator 1 (Homo sapiens) (UniProt Q15788). The test can be described thus: NCOA1 GAL4-fusion reporter inhibition – cell-based, luminescence, quadruplicate, confirmation (AID 588820;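 active = mean inhibition above 46.68%, the untreated control wells mean plus 3 SD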;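 also: 0% = DMSO wells and 100% = gossypol 36 µM treated wells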). The settings on record: HEK293 GAL4-SRC1 luciferase reporter, at 3.6 µM, hits give high values.
Nuclear receptor coactivator 1 (Homo sapiens), sequence (Q15788 whole entry, looked up, the tested form may be a part): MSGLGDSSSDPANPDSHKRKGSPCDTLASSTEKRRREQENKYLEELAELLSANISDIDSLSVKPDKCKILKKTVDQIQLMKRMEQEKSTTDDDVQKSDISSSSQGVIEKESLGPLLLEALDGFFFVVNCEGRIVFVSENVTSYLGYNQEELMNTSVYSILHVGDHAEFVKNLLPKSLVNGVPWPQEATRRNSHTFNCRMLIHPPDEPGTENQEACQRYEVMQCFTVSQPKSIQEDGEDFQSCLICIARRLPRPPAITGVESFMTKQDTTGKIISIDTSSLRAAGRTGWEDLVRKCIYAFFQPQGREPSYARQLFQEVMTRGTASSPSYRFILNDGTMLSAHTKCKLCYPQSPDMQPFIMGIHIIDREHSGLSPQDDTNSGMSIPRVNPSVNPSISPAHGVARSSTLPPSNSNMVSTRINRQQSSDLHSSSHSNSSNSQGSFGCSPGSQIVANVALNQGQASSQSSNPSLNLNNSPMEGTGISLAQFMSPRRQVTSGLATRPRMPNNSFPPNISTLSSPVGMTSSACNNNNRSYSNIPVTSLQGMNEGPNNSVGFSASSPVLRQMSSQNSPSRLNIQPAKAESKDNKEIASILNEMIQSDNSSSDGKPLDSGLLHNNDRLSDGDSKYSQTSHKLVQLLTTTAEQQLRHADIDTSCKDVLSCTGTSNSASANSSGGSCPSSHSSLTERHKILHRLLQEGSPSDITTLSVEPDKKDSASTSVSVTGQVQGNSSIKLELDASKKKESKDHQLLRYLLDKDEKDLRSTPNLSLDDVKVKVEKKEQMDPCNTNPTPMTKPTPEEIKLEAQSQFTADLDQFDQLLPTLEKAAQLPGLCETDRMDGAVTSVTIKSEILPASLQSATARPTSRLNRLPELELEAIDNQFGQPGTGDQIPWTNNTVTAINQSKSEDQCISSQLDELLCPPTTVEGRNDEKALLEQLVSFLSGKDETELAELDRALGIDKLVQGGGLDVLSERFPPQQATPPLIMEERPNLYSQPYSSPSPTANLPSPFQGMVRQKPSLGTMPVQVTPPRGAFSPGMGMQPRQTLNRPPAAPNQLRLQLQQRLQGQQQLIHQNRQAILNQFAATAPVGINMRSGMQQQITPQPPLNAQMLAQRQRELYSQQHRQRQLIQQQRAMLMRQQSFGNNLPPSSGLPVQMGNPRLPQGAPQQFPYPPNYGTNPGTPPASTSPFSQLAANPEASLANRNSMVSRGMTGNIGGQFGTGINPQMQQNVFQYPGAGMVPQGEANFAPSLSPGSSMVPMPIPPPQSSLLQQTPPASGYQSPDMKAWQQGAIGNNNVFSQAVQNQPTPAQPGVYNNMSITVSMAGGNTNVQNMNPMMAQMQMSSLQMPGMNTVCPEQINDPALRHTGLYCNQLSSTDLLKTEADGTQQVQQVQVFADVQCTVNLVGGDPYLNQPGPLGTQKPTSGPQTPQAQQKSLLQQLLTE
Test [4] is described as follows: repression of VP16-driven luciferase reporter – cell-based, luminescence, high throughput, counter-screen for SRC1 inhibitor project (AID 588824; in the data active = inhibition above about 25%). The settings on record: cell-based VP16 transactivation luciferase luminescence; at 3.6 µM; hits give high values.
A short description of test [5]: StAR promoter reporter inhibitors, counter-screen for LRH-1 inverse agonist project, cell-based, luminescence, high throughput (AID 651611; in the data active = inhibition above about 28%). The settings on record: StAR promoter luciferase reporter counterscreen, at 3.6 µM, hits give high values. A general note: A counterscreen serves to expose hits that act by an unwanted route or on another target.
The target in test [6] is Nuclear receptor subfamily 5 group A member 2 (Homo sapiens) (UniProt O00482). The test can be described thus: NR5A2 activity suppression in reporter cells – cell-based, luminescence, confirmation (AID 651613; in the data active = inhibition above about 42%;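 also: HEK293T cells co-transfected with LRH-1 and StAR promoter luciferase reporter; 0% = vehicle wells and 100% = parental cells lacking receptor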). The settings on record: cell-based LRH-1 luciferase reporter, inverse agonism; at 3.6 µM; hits give high values.
Nuclear receptor subfamily 5 group A member 2 (Homo sapiens), sequence (O00482 whole entry, looked up): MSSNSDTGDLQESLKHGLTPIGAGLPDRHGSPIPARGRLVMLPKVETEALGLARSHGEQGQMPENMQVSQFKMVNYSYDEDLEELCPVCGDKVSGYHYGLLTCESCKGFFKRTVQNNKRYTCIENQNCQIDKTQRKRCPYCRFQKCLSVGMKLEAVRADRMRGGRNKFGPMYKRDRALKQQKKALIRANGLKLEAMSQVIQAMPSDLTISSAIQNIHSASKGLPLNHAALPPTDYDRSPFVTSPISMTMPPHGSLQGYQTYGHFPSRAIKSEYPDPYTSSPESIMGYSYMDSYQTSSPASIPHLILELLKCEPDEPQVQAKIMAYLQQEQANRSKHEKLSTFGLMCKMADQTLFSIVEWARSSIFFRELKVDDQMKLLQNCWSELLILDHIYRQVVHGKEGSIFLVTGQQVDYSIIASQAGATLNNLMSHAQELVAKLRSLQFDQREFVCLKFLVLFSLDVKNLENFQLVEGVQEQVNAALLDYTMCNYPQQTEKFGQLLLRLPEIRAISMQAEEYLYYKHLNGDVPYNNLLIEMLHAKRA
The target in test [7] is Steroidogenic factor 1 (Homo sapiens) (UniProt Q13285). The test can be described thus: inverse agonism at SF1 nuclear receptor – cell-based, luminescence, high throughput, counter-screen for LRH-1 inverse agonist project (AID 651614; in the data active = inhibition above about 44%;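 also: cells cotransfected with StAR promoter reporter and SF1 expression vector; 0% = vehicle on cells with receptor and 100% = vehicle on cells lacking receptor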). The settings on record: cell-based SF1 luciferase reporter, at 3.6 µM, hits give high values.
Steroidogenic factor 1 (Homo sapiens), sequence (Q13285 whole entry, looked up, the tested form may be a part): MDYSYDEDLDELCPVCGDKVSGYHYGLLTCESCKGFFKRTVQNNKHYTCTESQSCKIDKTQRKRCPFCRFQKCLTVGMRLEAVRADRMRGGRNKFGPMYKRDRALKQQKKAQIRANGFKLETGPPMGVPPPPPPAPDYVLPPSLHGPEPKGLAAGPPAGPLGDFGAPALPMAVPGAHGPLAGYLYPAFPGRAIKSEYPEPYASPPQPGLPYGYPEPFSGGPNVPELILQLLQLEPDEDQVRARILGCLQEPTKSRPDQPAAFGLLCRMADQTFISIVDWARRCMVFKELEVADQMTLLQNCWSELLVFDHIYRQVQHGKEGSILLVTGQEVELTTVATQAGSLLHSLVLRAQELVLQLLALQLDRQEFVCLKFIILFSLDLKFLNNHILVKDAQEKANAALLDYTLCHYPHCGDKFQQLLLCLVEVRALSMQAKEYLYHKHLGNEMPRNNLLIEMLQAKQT
A short description of test [8]: compounds suppressing VP16-driven luciferase signal – cell-based, luminescence, high throughput, counter-screen for LRH-1 inverse agonist project (AID 651615; in the data active = inhibition above about 33%). The settings on record: Gal4-VP16 luciferase reporter cells, at 3.6 µM, hits give high values.

What is called inhibition is the relative decrease from the control value, in per cent.

Unmarked numbers belong to inactive results. The source made the active and inactive calls. Rule as the data show it, unless noted: active = inhibition above about 30%; inactive = the rest. Numbered stars: 1 amine (or outer) side, 2 acyl side, 3 side chain; on linkers, the order of the positions; unused ones are H or OH. Bridge positions count the residues as written; N and C are the ends. Square brackets hold non-standard residues; d marks the D form. Peptide text beside a SMILES is read from it. ξ: configuration not given here. X1 = CC[C@H](CCC[C@@H](O)[C@@H](C)C(=O)O[C@H](C)[C@@H](C)C/C=C(C)/C(=C\C(=O)[*:1])OC)O[*:2]; NMeξIle = CC[C@H](C)C(NC)C(=O)O; NMeV = CN[C@H](C(=O)O)C(C)C; NMeS = CN[C@@H](CO)C(=O)O

Nuclear receptor coactivator 3 (Homo sapiens), sequence (Q9Y6Q9 whole entry, looked up, the tested form may be a part): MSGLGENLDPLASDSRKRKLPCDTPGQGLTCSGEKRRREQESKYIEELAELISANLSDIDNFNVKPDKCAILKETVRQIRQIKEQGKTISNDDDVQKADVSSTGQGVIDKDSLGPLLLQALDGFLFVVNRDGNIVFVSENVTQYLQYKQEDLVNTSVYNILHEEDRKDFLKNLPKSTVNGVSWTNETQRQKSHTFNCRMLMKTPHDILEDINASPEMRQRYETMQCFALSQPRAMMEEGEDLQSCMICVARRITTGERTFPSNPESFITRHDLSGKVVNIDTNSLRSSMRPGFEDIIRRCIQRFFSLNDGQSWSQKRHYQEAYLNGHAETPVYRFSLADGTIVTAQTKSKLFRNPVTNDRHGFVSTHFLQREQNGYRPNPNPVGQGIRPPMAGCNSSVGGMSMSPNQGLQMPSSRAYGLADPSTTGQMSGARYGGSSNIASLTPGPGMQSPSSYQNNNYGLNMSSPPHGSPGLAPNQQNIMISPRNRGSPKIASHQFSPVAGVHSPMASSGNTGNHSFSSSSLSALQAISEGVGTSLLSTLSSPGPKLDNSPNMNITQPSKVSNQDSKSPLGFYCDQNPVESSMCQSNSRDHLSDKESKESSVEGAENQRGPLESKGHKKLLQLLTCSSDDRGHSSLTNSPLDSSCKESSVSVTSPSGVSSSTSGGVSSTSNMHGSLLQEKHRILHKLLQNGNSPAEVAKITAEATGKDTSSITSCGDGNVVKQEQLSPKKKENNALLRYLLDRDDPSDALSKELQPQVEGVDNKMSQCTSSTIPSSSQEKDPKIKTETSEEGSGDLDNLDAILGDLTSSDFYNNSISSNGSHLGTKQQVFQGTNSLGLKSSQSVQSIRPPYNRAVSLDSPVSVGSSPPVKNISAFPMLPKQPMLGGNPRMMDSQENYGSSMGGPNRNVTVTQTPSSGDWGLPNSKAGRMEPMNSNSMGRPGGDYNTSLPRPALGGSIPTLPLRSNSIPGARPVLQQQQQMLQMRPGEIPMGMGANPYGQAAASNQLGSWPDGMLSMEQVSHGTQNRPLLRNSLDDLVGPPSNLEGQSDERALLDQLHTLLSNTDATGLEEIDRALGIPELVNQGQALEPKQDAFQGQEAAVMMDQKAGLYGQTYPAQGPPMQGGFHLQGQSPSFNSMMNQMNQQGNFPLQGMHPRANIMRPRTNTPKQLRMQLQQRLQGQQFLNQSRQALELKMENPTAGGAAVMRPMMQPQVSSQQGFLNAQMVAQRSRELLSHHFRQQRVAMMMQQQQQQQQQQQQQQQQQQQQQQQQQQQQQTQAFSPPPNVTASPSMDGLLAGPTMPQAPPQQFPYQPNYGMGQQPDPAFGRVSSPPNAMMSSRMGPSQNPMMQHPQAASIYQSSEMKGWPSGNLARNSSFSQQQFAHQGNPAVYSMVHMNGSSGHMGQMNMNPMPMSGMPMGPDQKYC

For the molecule `COCCn1c(C)cc(C2=NNC(=Nc3ccccc3)SC2)c1C`, the inhibition was -62.4% in test [1]; -40.8% in test [2]; -119% in test [3]; -64% in test [4]; -73.4% in test [5]; -77.6% in test [6]. For the same molecule, the inhibition is -67.8% in test [7] and -136% in test [8].
For the molecule `C=C1C(=O)C23C(O)C1CCC2C12CCCC(C)(COC(C)=O)C1C(O)C3(O)OC2` (configuration not stated), the inhibition in test [1] was 66.6% (active); in test [2], 58.3% (active); in test [3], 20.7%; in test [4], 57.9% (active); in test [5], 71.9% (active); in test [6] it was 63.7% (active). Besides, the inhibition in test [7] is 74.4% (active); in test [8], 82.5% (active).
As to `COC(C(=O)C(O)C(C)O)C1Cc2cc3cc(OC4CC(OC5CC(O)C(O)C(C)O5)C(O)C(C)O4)c(C)c(O)c3c(O)c2C(=O)C1OC1CC(OC2CC(OC3CC(O)C(OC)C(C)O3)C(O)C(C)O2)C(O)C(C)O1` (configuration not stated), the inhibition in test [1] was 93.6% (active); in test [2], 93.9% (active); in test [3], 78% (active); in test [4] it was 92.2% (active); in test [5] it was 93.6% (active); in test [6], 109% (active). Besides, the inhibition in test [7] is 97.2% (active); in test [8] it was 99.4% (active).
As to `O=C(NCc1ccccc1)c1cccc(NC(=O)c2ccco2)c1`, the inhibition in test [1] was 18.4%; in test [2], 50.7% (active); in test [3], 26.9%; in test [4], 48.9% (active); in test [5] it was 35.5% (active); in test [6], 51.6% (active). Further, the results for the inhibition in test [7] and in test [8] were 51.1% (active) and 68.5% (active), respectively.
As to `CN(C)CCNc1ccc(CO)c2oc3ccc(O)cc3c(=O)c12`, the inhibition in test [1] is 4.57%; in test [2], 31% (active); in test [3], 33%; in test [4] it was 33.1% (active); in test [5] it was 47.7% (active); in test [6], 53.7% (active). The inhibition in test [7] is 53.1% (active); in test [8], 48.4% (active).
With `CC[n+]1c(/C=C2\Sc3ccccc3N2C)ccc2cccc(C)c21`, the inhibition in test [1] was 47.9% (active); in test [2] it was 68% (active); in test [3] it was 36.2%; in test [4], 79.5% (active); in test [5], 76.7% (active); in test [6], 109% (active). Further, the inhibition in test [7] is 91.6% (active); in test [8], 87% (active).
`CC1(C)CC(N2CCCC2)=CC(=[N+]2CCCCCC2)C1`: the inhibition was 23% in test [1]; 49.5% (active) in test [2]; -16.2% in test [3]; 52.1% (active) in test [4]; 0.24% in test [5]; 95% (active) in test [6]. Also, the inhibition in test [7] is 61.3% (active); in test [8], 60.9% (active).
In the case of `Cc1cc(/C=C2\SC(=S)N(C)C2=O)c(C)n1-c1ccc(O)cc1`, the inhibition is 73.9% (active) in test [1]; 61.8% (active) in test [2]; 49% (active) in test [3]; 47.5% (active) in test [4]; 40.3% (active) in test [5]; 7.93% in test [6]. For the same molecule, the inhibition in test [7] was 48% (active); in test [8] it was 39.5% (active).
On to `Cc1cccc2sc(NNC(=O)c3ccc(S(=O)(=O)N4CC(C)CC(C)C4)cc3)nc12` (configuration not stated), for which the inhibition was 31% in test [1]; 23.7% in test [2]; 32.8% in test [3]; 34% (active) in test [4]; 25% in test [5]; 45% (active) in test [6]. Further, the inhibition in test [7] is 36.2%; in test [8], 40.9% (active).
For the molecule `CCc1ccc(-n2cc(-c3ccc(F)cc3)[n+]3c2SCCC3)cc1`, the inhibition was 17.1% in test [1]; 32.1% (active) in test [2]; 19.1% in test [3]; 35.4% (active) in test [4]; 18.4% in test [5]; 67.7% (active) in test [6]. Moreover, the inhibition in test [7] is 60.9% (active); in test [8] it was 48.4% (active).
Regarding `CC[C@@H]1CCC[C@@H](O)[C@@H](C)C(=O)O[C@H](C)[C@@H](C)C/C=C(C)/C(OC)=C\C(=O)N(C)C([C@@H](C)CC)C(=O)N(C)[C@@H](C(C)C)C(=O)N(C)[C@@H](COC)C(=O)N2CCC[C@H]2C(=O)N(C)[C@@H](C(C)C)C(=O)N2CCC[C@H]2C(=O)O1` (some centres not stated) ([NMeξIle][NMeV][NMeS](Me)P[NMeV]P; linker N-C via X1), the inhibition is 79.9% (active) in test [1]; 86.5% (active) in test [2]; 57.1% (active) in test [3]; 87.5% (active) in test [4]; 83% (active) in test [5]; 104% (active) in test [6]. The inhibition was 94.8% (active) in test [7] and 93.1% (active) in test [8].
`COc1ccc(-c2cn(-c3ccc(OC)cc3)c3[n+]2-c2ccccc2CC3)cc1`: the inhibition in test [1] is 46.3% (active); in test [2], 55.9% (active); in test [3] it was 34.7%; in test [4], 59.9% (active); in test [5] it was 40.8% (active); in test [6] it was 88.8% (active). Besides, the inhibition in test [7] was 82.3% (active); in test [8] it was 77.8% (active).
Take `Cc1sc(NC(=O)/C=C/c2ccc3c(c2)OCO3)nc1-c1ccccc1`: the inhibition in test [1] was 24.4%; in test [2], 59.1% (active); in test [3], 32.1%; in test [4], 57.7% (active); in test [5], 42.9% (active); in test [6], 74.9% (active). Also, the results for the inhibition in test [7] and in test [8] were 74.1% (active) and 70.9% (active), respectively.
As to `Cc1ccc2[nH]c3c(c2c1)CCCC3NC(=O)CCl` (configuration not stated), the inhibition in test [1] is 87.4% (active); in test [2], 84.2% (active); in test [3], 44.3%; in test [4], 82.4% (active); in test [5] it was 92% (active); in test [6] it was 106% (active). For the same molecule, the inhibition in test [7] was 96.3% (active); in test [8] it was 92.3% (active).
